Our source for the inhibition values is ChEMBL document CHEMBL1961873, “Compounds: GSK PKIS; Assays: Nanosyn kinase panel” (2012).

Each structure is given as a SMILES string.

The target of experiment [1] is Mitogen-activated protein kinase kinase kinase kinase 4 (Homo sapiens) (UniProt O95819). Conditions: at 1 µM.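 Note: reported figure is an averaged inhibition value.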
Experiment [2] concerns the target Dual specificity mitogen-activated protein kinase kinase 1 (Homo sapiens) (UniProt Q02750). Conditions: at 0.1 µM.
The target is the same in experiment [3]. Particulars: at 1 µM.
For experiment [4], the target named is Misshapen-like kinase 1 (Homo sapiens) (UniProt Q8N4C8). Conditions: at 0.1 µM.
Experiment [5] shares this target. Conditions: at 1 µM.
For experiment [6], the target named is T1, Serine/threonine-protein kinase 4 (Homo sapiens) (UniProt Q13043).
T1 sequence (whole entry): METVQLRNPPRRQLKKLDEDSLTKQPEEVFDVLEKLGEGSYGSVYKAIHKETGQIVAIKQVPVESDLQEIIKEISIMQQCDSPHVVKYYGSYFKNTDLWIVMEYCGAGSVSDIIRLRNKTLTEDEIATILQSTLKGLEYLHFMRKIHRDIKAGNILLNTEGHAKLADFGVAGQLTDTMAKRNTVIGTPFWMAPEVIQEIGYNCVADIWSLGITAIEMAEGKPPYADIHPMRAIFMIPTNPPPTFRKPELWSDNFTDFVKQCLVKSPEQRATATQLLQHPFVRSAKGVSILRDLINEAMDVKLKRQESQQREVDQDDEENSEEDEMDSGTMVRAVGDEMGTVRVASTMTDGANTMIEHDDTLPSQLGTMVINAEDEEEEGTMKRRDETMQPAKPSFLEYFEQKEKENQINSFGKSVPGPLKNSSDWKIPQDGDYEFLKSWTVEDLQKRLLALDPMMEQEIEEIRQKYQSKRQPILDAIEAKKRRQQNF
Conditions: at 0.1 µM.

Experiment [7] concerns the target T1, Serine/threonine-protein kinase 4 (Homo sapiens). Particulars: at 1 µM.
In experiment [8] the target is T2, Serine/threonine-protein kinase 3 (Homo sapiens) (UniProt Q13188).
T2 sequence (whole entry): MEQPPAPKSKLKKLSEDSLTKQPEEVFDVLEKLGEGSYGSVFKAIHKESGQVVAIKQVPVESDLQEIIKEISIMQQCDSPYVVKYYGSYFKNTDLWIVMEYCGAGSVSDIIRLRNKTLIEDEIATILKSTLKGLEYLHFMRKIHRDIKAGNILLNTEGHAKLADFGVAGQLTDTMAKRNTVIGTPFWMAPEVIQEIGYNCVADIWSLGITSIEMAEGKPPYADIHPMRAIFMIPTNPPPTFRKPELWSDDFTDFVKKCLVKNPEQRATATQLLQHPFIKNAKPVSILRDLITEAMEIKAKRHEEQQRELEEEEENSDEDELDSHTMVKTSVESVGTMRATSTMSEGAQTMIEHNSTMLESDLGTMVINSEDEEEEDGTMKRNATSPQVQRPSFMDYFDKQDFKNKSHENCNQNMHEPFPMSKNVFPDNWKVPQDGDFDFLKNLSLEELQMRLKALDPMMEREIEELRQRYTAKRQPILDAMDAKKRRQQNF
Particulars: at 0.1 µM.

Experiment [9] addresses T2, Serine/threonine-protein kinase 3 (Homo sapiens). Conditions: at 1 µM.
The target in experiment [10] is Serine/threonine-protein kinase 26 (Homo sapiens) (UniProt Q9P289). Particulars: at 0.1 µM.
Experiment [11] has the same target. Conditions: at 1 µM.
For experiment [12], the target named is Serine/threonine-protein kinase PAK 1 (Homo sapiens) (UniProt Q13153). Conditions: at 0.1 µM.
For experiment [13] the target is unchanged. Particulars: at 1 µM.
Experiment [14] deals with Serine/threonine-protein kinase PAK 2 (Homo sapiens) (UniProt Q13177). Particulars: at 0.1 µM.
For experiment [15] the target is unchanged. Conditions: at 1 µM.
Experiment [16] concerns the target Serine/threonine-protein kinase PAK 3 (Homo sapiens) (UniProt O75914). Particulars: at 0.1 µM.
Experiment [17] has the same target. Particulars: at 1 µM.
Experiment [18] concerns the target Serine/threonine-protein kinase PAK 5 (Homo sapiens) (UniProt Q9P286). Particulars: at 0.1 µM.
The target is the same in experiment [19]. Conditions: at 1 µM.
Experiment [20] addresses Serine/threonine-protein kinase PAK 6 (Homo sapiens) (UniProt Q9NQU5). Conditions: at 0.1 µM.

Chain of Serine/threonine-protein kinase PAK 3 (Homo sapiens) (O75914 whole entry, looked up): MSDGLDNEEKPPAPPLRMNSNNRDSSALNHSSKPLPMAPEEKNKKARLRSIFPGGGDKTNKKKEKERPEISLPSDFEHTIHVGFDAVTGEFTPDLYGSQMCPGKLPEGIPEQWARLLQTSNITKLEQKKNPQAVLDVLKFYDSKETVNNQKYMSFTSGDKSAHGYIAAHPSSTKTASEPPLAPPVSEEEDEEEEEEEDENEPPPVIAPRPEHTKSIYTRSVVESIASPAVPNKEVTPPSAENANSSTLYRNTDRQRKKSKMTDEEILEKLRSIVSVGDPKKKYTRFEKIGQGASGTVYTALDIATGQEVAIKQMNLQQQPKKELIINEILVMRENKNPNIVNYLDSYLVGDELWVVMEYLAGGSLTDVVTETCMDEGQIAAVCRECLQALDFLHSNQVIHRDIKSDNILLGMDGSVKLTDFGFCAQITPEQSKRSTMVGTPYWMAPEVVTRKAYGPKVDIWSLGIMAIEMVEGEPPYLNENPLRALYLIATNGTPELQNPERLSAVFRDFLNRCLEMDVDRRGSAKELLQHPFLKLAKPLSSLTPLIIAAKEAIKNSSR
Chain of Dual specificity mitogen-activated protein kinase kinase 1 (Homo sapiens) (Q02750 whole entry): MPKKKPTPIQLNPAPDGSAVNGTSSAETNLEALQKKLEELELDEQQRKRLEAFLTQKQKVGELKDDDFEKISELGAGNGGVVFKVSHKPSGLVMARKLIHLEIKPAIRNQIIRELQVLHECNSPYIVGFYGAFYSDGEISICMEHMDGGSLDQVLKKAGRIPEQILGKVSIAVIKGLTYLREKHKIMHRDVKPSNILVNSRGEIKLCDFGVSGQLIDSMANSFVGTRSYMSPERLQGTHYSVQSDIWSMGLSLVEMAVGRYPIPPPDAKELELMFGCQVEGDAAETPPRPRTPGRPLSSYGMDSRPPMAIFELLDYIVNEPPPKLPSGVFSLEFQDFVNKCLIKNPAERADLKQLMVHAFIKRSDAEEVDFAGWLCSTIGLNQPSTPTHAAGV
Chain of Misshapen-like kinase 1 (Homo sapiens) (Q8N4C8 whole entry, looked up): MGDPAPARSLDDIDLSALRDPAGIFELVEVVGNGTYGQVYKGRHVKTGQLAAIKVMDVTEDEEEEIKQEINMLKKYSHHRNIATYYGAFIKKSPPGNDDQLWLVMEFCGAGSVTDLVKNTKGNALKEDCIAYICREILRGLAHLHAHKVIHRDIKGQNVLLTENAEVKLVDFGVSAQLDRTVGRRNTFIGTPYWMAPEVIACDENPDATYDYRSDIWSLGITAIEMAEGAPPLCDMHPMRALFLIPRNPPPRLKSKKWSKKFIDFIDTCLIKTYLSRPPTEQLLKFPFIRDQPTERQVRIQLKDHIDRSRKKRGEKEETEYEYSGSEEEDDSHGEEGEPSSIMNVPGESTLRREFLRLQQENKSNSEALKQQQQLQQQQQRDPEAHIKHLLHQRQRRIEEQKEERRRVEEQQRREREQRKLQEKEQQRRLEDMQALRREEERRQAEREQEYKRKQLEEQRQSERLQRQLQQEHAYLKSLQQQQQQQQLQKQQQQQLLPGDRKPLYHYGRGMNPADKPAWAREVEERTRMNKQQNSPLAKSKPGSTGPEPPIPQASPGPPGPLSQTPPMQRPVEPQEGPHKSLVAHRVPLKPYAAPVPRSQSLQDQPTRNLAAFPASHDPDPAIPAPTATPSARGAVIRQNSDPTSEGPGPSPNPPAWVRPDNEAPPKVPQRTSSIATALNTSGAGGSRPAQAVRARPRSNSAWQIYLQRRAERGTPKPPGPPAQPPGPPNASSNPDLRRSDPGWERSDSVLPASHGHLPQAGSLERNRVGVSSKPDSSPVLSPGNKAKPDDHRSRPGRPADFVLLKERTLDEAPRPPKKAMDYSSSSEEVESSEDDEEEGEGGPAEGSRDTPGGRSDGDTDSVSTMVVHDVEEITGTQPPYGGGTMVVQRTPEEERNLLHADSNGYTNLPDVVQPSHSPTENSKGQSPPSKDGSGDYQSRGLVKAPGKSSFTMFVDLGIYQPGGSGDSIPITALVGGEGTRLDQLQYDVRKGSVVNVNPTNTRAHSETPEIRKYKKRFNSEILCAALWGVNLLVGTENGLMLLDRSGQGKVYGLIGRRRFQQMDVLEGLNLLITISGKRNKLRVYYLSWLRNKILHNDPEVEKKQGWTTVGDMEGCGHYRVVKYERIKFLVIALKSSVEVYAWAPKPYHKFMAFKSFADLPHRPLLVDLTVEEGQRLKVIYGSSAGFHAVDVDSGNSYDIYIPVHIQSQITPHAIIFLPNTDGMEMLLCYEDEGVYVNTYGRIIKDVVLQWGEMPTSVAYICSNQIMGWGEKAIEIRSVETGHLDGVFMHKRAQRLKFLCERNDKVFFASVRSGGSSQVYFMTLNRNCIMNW
Chain of Serine/threonine-protein kinase 26 (Homo sapiens) (Q9P289 2-416 limits assumed): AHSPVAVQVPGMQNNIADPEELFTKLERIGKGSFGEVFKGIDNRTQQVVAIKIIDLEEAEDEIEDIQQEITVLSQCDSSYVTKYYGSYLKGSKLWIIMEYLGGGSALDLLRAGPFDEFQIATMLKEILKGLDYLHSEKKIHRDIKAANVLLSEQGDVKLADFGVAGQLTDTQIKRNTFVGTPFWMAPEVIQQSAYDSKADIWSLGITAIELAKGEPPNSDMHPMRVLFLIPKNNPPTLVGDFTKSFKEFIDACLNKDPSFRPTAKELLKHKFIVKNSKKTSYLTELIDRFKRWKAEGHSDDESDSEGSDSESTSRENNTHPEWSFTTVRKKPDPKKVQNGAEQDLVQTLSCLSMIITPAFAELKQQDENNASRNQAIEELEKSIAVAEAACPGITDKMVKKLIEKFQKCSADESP
Chain of Serine/threonine-protein kinase PAK 5 (Homo sapiens) (Q9P286 whole entry, looked up): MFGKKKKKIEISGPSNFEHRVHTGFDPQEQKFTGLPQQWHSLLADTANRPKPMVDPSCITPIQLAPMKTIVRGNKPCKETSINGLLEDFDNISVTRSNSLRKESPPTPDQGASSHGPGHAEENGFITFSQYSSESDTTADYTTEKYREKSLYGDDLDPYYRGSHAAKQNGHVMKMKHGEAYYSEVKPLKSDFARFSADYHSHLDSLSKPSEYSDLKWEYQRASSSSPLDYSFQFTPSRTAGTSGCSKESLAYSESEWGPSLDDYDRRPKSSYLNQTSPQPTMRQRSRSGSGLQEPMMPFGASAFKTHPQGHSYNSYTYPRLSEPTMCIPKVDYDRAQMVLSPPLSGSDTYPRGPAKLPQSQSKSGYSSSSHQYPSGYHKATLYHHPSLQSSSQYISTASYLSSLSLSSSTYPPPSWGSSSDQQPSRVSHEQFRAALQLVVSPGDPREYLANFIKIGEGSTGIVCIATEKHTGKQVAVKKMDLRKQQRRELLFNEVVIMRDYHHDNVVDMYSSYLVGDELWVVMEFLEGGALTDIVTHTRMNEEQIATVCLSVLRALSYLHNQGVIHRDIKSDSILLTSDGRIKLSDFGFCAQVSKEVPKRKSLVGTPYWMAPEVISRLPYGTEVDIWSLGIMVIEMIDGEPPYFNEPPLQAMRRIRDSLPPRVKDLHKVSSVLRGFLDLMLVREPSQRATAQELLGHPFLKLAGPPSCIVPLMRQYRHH
Chain of Serine/threonine-protein kinase PAK 1 (Homo sapiens) (Q13153 whole entry): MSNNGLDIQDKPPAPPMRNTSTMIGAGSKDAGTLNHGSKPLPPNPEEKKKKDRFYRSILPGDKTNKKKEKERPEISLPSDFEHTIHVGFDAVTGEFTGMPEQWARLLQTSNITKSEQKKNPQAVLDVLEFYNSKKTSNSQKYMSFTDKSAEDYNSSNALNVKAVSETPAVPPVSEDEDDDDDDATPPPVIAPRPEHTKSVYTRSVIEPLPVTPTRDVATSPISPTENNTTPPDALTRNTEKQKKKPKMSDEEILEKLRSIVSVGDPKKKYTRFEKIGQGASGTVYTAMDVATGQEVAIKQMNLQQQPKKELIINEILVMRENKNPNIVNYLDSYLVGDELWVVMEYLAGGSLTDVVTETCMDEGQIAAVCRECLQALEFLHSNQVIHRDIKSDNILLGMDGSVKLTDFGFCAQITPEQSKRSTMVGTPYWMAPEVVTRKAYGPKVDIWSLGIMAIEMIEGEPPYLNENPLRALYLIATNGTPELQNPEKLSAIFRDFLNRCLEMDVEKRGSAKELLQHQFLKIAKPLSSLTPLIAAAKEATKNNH
Chain of Serine/threonine-protein kinase PAK 2 (Homo sapiens) (Q13177 whole entry): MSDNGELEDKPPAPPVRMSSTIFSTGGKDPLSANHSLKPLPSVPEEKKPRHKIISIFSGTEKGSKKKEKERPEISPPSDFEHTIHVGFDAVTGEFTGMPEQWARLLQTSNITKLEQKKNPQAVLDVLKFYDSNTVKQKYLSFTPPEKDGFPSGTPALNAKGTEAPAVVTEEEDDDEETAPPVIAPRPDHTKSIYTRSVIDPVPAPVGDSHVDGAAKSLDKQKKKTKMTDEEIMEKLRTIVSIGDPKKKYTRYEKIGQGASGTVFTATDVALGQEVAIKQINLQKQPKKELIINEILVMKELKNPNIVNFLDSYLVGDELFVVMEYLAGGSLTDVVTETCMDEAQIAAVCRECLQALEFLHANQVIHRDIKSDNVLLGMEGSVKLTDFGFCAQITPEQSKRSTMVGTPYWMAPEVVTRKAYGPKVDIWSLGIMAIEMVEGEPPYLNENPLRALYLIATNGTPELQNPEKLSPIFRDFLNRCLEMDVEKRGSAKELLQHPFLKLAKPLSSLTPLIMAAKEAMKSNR

Take `O=C1Nc2ccccc2/C1=C1\CCc2cc(O)ccc21`: the inhibition was found to be 66.8% in experiment [1]; 7.68% in [2]; 9.97% in experiment [3]; 17.6% in [4]; 58.9% in experiment [5]; 20.8% in [6]. For the same compound, the inhibition was 58.5% in experiment [7]; 15.1% in [8]; 52.4% in experiment [9]; -4.52% in experiment [10]; -7.51% in experiment [11]; 7.55% in experiment [12]. Besides, the inhibition in [13] is 7.72%; in [14], 2.86%; in experiment [15], 3.05%; in experiment [16], 5.7%; in experiment [17] it was 6.44%; in [18], 0.23%. In addition, the inhibition in experiment [19] is 1.47%; in [20], -1.41%.
`COc1ccc2ncn(-c3cc(O[C@H](C)c4ccccc4C(F)(F)F)c(C(N)=O)s3)c2c1`: the inhibition in [1] was 3.61%; in experiment [2], 0.25%; in [3], -0.57%; in [4] it was 1.05%; in experiment [5] it was 4.03%; in experiment [6], 1.43%. Besides, the inhibition in experiment [7] is 22.5%; in experiment [8], 0.2%; in experiment [9] it was 18.8%; in [10], 0.64%; in experiment [11], 13.1%; in [12], -0.34%. Besides, the inhibition in experiment [13] is 2.49%; in [14], -1.58%; in experiment [15], -0.3%; in [16], -2.52%; in experiment [17], 0.02%; in [18], -6.5%. Also, the inhibition in experiment [19] is -1.3%; in experiment [20] it was -7.06%.
With `CNC(=O)c1ncccc1Nc1nc(Nc2cc3c(cc2OC)CCCN3C(=O)CN(C)C)nc2[nH]ccc12`, the inhibition in experiment [1] is 6.26%; in experiment [2], 3.03%; in experiment [3], 3.53%; in experiment [4], 5.92%; in experiment [5] it was 7.79%; in experiment [6], 8.58%. Moreover, the inhibition in [7] is 12.8%; in experiment [8] it was 8.59%; in experiment [9] it was 7.84%; in [10], -2.11%; in experiment [11], -5.28%; in experiment [12], 7.85%. Also, the inhibition in experiment [13] was 7.25%; in [14] it was 0.92%; in experiment [15] it was 1.69%; in experiment [16], 4.29%; in [17] it was 5.27%; in experiment [18], 5.25%. Also, the inhibition in experiment [19] is -0.15%; in experiment [20], 11.4%.
Regarding `COc1ccccc1-c1cc(/C=C2\C(=O)Nc3ncc(Br)cc32)cc(Br)c1O`, the inhibition worked out at 14% in [1]; 6.54% in experiment [2]; 5.7% in [3]; 5.71% in [4]; 13.3% in experiment [5]; 6.41% in experiment [6]. In addition, the inhibition in experiment [7] is 8.19%; in experiment [8], 7.78%; in experiment [9], 8.09%; in experiment [10], 2.55%; in experiment [11] it was 13.5%; in [12] it was 6.7%. For the same compound, the inhibition turned out to be 6.23% in experiment [13]; 1.92% in [14]; 2.48% in experiment [15]; 4.55% in experiment [16]; 5.35% in [17]; 0.29% in experiment [18]. Also, the inhibition was 0.44% in [19] and -1.24% in [20].
In the case of `CC(C)c1ccc(-c2cc(-c3c[nH]nc3-c3ccccn3)ccn2)cc1`, the inhibition in experiment [1] was 53.8%; in experiment [2] it was 0.36%; in experiment [3], 2.47%; in [4], 7.67%; in experiment [5], 37.6%; in [6] it was 0.63%. Also, the inhibition in experiment [7] is -0.98%; in experiment [8], 1.18%; in experiment [9], 0.64%; in experiment [10], 0.06%; in experiment [11] it was 3.31%; in experiment [12] it was 1.09%. Also, the inhibition in experiment [13] was -1.39%; in [14] it was 0.93%; in [15], -0.21%; in experiment [16] it was -0.3%; in experiment [17], 0.21%; in experiment [18], -1.29%. Further, the inhibition in experiment [19] was -0.36%; in experiment [20], 2.8%.
On to `COC(=O)Nc1nc2cc(Oc3ccc(NC(=O)Nc4ccccc4)cc3)ccc2[nH]1`, for which the inhibition amounted to 12.9% in experiment [1]; 3.88% in experiment [2]; 2.45% in experiment [3]; 5.15% in experiment [4]; 11.3% in experiment [5]; 3.7% in [6]. Also, the inhibition in [7] was 4.62%; in experiment [8] it was 5.39%; in experiment [9] it was 6.48%; in [10] it was -0.23%; in experiment [11] it was 0.25%; in experiment [12], 0.78%. For the same compound, the inhibition in experiment [13] was 3.46%; in [14] it was 1.73%; in experiment [15], 0.63%; in experiment [16] it was 3.68%; in experiment [17], 4.15%; in [18] it was -3.58%. The inhibition in [19] is -3.97%; in [20], -4.28%.
In the case of `CCS(=O)(=O)c1ccc(OC)c(Nc2ncc(-c3cccc(C(C)=O)c3)o2)c1`, the inhibition in [1] is 10.2%; in experiment [2], 3.55%; in [3] it was 2.6%; in [4], 3.09%; in [5], 8.97%; in [6] it was 7.14%. Besides, the inhibition is 13.3% in experiment [7]; 7.18% in experiment [8]; 12.6% in experiment [9]; -0.19% in experiment [10]; 1.58% in [11]; 8.45% in [12]. Further, the inhibition was 1.48% in experiment [13]; 2.47% in experiment [14]; 1.36% in experiment [15]; -0.54% in experiment [16]; 3.98% in experiment [17]; 7.26% in [18]. The inhibition in experiment [19] came to 8.72%; in [20], 7.53%.
With `CC1=C(C(=O)Nc2ccc3[nH]nc(C)c3c2)C(c2ccc(C(F)(F)F)cc2)CC(=O)N1` (stereo not given), the inhibition in [1] came out at 1.55%; in [2], 6.17%; in [3], 36.5%; in [4], 4.68%; in [5], 4.08%; in experiment [6] it was 5.04%. The inhibition was 7.56% in experiment [7]; 5.03% in experiment [8]; 5.46% in [9]; -1.47% in experiment [10]; -2.31% in experiment [11]; 4.1% in experiment [12]. The inhibition in experiment [13] amounted to 3.72%; in experiment [14], 1.78%; in experiment [15], 1.55%; in experiment [16] it was 2.35%; in experiment [17] it was 2.95%; in experiment [18], 10.3%. Further, the inhibition was -2.13% in experiment [19] and -0.15% in experiment [20].
In the case of `NS(=O)(=O)c1ccc(N/N=C2\C(=O)Nc3cccc(CCc4ccncc4)c32)cc1`, the inhibition in [1] is 16.9%; in experiment [2], 1.96%; in experiment [3] it was 3.3%; in experiment [4], 4%; in [5] it was 10.8%; in experiment [6] it was 31.3%. Further, the inhibition is 48.9% in experiment [7]; 20.1% in [8]; 29.8% in experiment [9]; 10.5% in experiment [10]; 9.93% in experiment [11]; 1.58% in [12]. Moreover, the inhibition in [13] stood at 2.13%; in [14], 0.84%; in experiment [15], 0.54%; in experiment [16], 0.06%; in experiment [17], 0.66%; in experiment [18], 1.07%. The values for the inhibition in experiment [19] and in [20] were 3.39% and -5.12%, respectively.

The term inhibition denotes the relative decrease from the control value, in per cent.
